# Records with an inconclusive call do not appear. A call without a number means that no potency is given here. A number with no mark means an inactive call. Active and inactive are the calls of the source. Calls come from the whole dose curve; as a rule, active = well fitted cell-killing curve with a large enough effect in the repeat runs; inconclusive = weak or mixed curves, or effect the other way; inactive = flat fitted curve, though single readings scatter.
# Experiment: qHTS assay to identify small molecule agonists of the sonic hedgehog signaling (Shh) pathway - cell viability counter screen (AID 1259366); note: nearly all actives have a fitted effect of over 50% in size
# Settings: NIH/3T3 Gli1-Luc viability, CellTiter-Fluor, 24 h; series mostly up to 92.4 µM
# Text: National Center for Advancing Translational Sciences [NCATS]
# NIH Chemical Genomics Center [NCGC]
# U.S. Environmental Protection Agency [EPA]
# National Institutes of Environmental Health Sciences [NIEHS]
# National Toxicology Program [NTP]
# U.S. Food and Drug Administration [FDA]
# The sonic hedgehog (Shh) pathway is essential for normal embryonic development. Dysregulation of the Shh pathway can cause severe developmental defects in organs. Therefore chemicals that interfere with the pathway are potential developmental toxicants. A cell line designated 3T3Gli1-Luc (DMB/OARSA/CFSAN/FDA, Laurel, MD), a NIH/3T3 derived clone containing stably integrated Gli1-Luc reporter is used to detect chemical interference of the Shh pathway, by changes in the expression of the firefly Luc gene under the control of the Gli1 transcriptional response element. This cell line was used to screen Tox21 libraries for identifying and prioritizing the potential developmental toxicants that interfere Shh pathway. The cytotoxicity of the compounds was tested in parallel by measuring the cell viability using CellTiter-Fluor assay system (Promega, Madison, WI) in the same wells.
# Tox21 Assay Protocol Summary:
# 3T3 Gli1-Luc cells were dispensed at 2,000 per well in 5uL of culture medium into white solid bottom 1536-well plates (Greiner Bio-One, Monroe, NC) using a Multidrop Combi (Thermo Scientific, Waltham, MA) dispenser. The assay plates were incubated at 37 C and 5% CO2 for 4hr, and then 23nL of compounds dissolved in DMSO and positive control were transferred using a Pintool station (Wako, San Diego, CA). The assay plates were incubated at 37C and 5% CO2 for 24hr. For viability read, after 23hr of compound treatment, 1uL of CellTiter-Fluor reagent (Promega Corporation, Madison, WI) was added to each well of the assay plates using Flying Reagent Dispenser (FRD, Aurora Discovery, San Diego, CA) and incubated the assay plates at 37C for 1hr. The fluorescence signal was quantified using a ViewLux plate reader (Perkin Elmer, Shelton, CT).
SMILES,Potency,"viability change, negative = cytotoxic"
Fc1ccccc1-c1ccccc1,inactive,
CCCCCCC(=O)OCC,inactive,
CCCCC1CCCCC(=O)O1 (stereo not given),inactive,
N[C@@H](CS)C(=O)O,inactive,
OC[C@H]1O[C@@H]2O[C@H]3[C@H](O)[C@@H](O)[C@@H](O[C@H]4[C@H](O)[C@@H](O)[C@@H](O[C@H]5[C@H](O)[C@@H](O)[C@@H](O[C@H]6[C@H](O)[C@@H](O)[C@@H](O[C@H]7[C@H](O)[C@@H](O)[C@@H](O[C@H]8[C@H](O)[C@@H](O)[C@@H](O[C@H]9[C@H](O)[C@@H](O)[C@@H](O[C@H]1[C@H](O)[C@H]2O)O[C@@H]9CO)O[C@@H]8CO)O[C@@H]7CO)O[C@@H]6CO)O[C@@H]5CO)O[C@@H]4CO)O[C@@H]3CO,inactive,
O=C(O)C(O)[C@H](O)[C@@H](O)[C@H](O)[C@H](O)CO (stereo not given in full),inactive,
O=C(O)c1ccc[n+]([O-])c1,inactive,
COc1ccc(COC=O)cc1,inactive,
CCCC(=O)O[C@]1(C(=O)CCl)[C@@H](C)C[C@H]2[C@@H]3CCC4=CC(=O)C=C[C@]4(C)[C@@]3(F)C(=O)C[C@@]21C,inactive,
CO[Si](OC)(OC)OC,inactive,
CC(=O)NC(Cc1ccccc1)C(=O)O (stereo not given),inactive,
OCc1ccccn1,inactive,
COc1cc(CCC(C)=O)ccc1O,inactive,
NS(=O)(=O)c1cc(C2(O)NC(=O)c3ccccc32)ccc1Cl (stereo not given),inactive,
CC(O)CN(CCCN(C)C)CCCN(C)C (stereo not given),inactive,
CO,inactive,
CCO[Si](C)(OCC)OCC,inactive,
CC12CCC(CC1=O)C2(C)C (stereo not given),inactive,
C=CCn1c(=O)n([C@@H]2O[C@H](CO)[C@@H](O)[C@H]2O)c2nc(N)[nH]c(=O)c21,inactive,
CC(C)(C)C(=O)/C=C/c1ccc(Cl)cc1,inactive,

SMILES,Potency,"viability change, negative = cytotoxic"
COC(C(=O)O)c1ccccc1 (stereo not given),inactive,
CC(C)(O)C(=O)c1ccc(OCCO)cc1,inactive,
CCC(C)OC(=O)N1CCCCC1CCO (stereo not given),inactive,
O=C1CC2(CCCC2)CC(=O)N1,inactive,
[O-][N+](=Nc1ccccc1)c1ccccc1,inactive,
CC(=O)c1ccc(C)cc1,inactive,
CC(C)(C)OC(=O)N1C[C@@H](F)C[C@H]1C(=O)O,inactive,
COc1ccc(NC(C)=O)cc1,inactive,
NC(N)=NS(=O)(=O)c1ccc(N)cc1,inactive,
Cc1ccc(Nc2ccc(O)c3c2C(=O)c2ccccc2C3=O)cc1,inactive,
OCC(O)[C@@H](O)[C@H](O)[C@H](O)CO[C@H]1O[C@H](CO)[C@@H](O)[C@H](O)[C@H]1O (stereo not given in full),inactive,
CCCCCCCCCCCl,inactive,
Oc1ccc2c(c1)OC[C@@H](N1CCC(O)(c3ccc(F)cc3)CC1)[C@H]2O,inactive,
C=C(C)C(=O)OCCC(C)OC(=O)C(=C)C (stereo not given),inactive,
NC(=S)Nc1cccc2ccccc12,,-0.646% [at 8.39 µM]
NS(=O)(=O)c1cc2c(cc1C(F)(F)F)NC(Cc1ccccc1)NS2(=O)=O (stereo not given),inactive,
C=CCOc1nc(OCC=C)nc(OCC=C)n1,inactive,
Nc1cc(N)cc(C(=O)O)c1,inactive,
CCN1CCN(c2cc3c(cc2F)c(=O)c(C(=O)O)cn3C2CC2)CC1,inactive,
CCn1cc(C(=O)O)c(=O)c2cc(F)c(N3CCN(C)CC3)cc21,,6.14% [at 19 µM]
